This note sets out measurements from article PMC7862700, “An all-to-all approach to the identification of sequence-specific readers for epigenetic DNA modifications on cytosine”.

Holding throughout (assay): DAPPL (digital affinity profiling via proximity ligation, sequencing); 10 mM Tris-HCl pH 7.5, 50 mM NaCl, 1 mM DTT, 4% glycerol, room temperature, 30 min; GST-TFs on glutathione beads, 16-mer random dsDNA library, 0.1% formaldehyde crosslink after washing; high values mean tight binding
One experiment has as its target T1, FLI1 (Homo sapiens, UniProt Q01543 1-452).
T1 sequence: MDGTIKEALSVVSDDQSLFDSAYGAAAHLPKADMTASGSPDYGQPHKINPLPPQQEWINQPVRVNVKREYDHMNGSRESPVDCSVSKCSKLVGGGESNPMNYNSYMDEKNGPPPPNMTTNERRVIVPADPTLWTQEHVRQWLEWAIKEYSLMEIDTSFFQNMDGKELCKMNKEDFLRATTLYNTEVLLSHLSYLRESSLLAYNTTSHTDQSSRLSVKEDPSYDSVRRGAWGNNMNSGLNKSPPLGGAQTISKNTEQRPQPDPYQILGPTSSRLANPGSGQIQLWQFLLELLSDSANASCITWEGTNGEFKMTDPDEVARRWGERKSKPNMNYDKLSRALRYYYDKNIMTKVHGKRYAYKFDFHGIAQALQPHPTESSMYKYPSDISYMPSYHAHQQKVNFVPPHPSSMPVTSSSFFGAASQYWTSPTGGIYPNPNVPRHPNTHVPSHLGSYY
The settings on record: protein: recombinant; tags: N-terminal GST; dsDNA, one strand shown. A digest of the protocol:
(§1)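 Pools of DNA-barcoded human transcription factors, expressed in yeast as GST fusions on glutathione beads and combined with a tag-only sample, were incubated with 200 nmole of a 16-mer random double-stranded DNA library. Incubation took 30 min at room temperature in Tris/NaCl/DTT/glycerol buffer and was followed by washing, 0.1% formaldehyde crosslinking, proximity ligation (BsaI/T4 ligase, 1 h, 37 °C), PCR amplification and sequencing on an Illumina NextSeq500. Binding signal is the ratio of a hexamer's read frequency for a factor to its frequency for the tag-only sample.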

The target of another experiment is T2, ELK1 (Homo sapiens, UniProt P19419 1-428).
T2 sequence: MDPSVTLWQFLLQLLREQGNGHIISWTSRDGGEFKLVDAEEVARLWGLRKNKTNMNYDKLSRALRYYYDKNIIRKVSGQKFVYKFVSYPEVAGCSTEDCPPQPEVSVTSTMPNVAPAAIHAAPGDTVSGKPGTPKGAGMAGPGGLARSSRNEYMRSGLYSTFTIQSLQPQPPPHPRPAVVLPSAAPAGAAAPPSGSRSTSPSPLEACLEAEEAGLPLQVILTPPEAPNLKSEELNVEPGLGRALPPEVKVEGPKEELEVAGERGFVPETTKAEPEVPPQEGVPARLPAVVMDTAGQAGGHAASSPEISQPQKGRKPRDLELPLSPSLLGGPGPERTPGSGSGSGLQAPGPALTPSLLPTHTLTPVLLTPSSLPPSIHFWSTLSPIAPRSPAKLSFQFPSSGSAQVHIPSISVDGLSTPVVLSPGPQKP
The settings on record: protein: recombinant; tags: N-terminal GST; dsDNA, one strand shown. A digest of the protocol: as §1

The target of the next experiment is T3, GABPA (Homo sapiens, UniProt Q06546 1-454).
T3 sequence: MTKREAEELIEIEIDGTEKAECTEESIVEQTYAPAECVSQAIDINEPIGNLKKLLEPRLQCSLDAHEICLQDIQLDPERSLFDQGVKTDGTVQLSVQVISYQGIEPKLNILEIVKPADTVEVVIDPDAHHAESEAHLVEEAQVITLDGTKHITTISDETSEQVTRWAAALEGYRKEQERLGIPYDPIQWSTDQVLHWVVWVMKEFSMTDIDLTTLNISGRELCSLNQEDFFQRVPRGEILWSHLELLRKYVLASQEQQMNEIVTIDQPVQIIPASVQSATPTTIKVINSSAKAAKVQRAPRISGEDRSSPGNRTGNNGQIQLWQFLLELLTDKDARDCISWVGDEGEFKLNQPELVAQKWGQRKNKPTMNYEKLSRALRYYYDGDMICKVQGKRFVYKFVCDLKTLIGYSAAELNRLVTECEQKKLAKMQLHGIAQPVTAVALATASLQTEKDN
The note with it: protein: recombinant; tags: N-terminal GST; dsDNA, one strand shown. The method, boiled down: as §1

The target of another experiment is T4, ERG (Homo sapiens, UniProt P11308 1-479).
T4 sequence: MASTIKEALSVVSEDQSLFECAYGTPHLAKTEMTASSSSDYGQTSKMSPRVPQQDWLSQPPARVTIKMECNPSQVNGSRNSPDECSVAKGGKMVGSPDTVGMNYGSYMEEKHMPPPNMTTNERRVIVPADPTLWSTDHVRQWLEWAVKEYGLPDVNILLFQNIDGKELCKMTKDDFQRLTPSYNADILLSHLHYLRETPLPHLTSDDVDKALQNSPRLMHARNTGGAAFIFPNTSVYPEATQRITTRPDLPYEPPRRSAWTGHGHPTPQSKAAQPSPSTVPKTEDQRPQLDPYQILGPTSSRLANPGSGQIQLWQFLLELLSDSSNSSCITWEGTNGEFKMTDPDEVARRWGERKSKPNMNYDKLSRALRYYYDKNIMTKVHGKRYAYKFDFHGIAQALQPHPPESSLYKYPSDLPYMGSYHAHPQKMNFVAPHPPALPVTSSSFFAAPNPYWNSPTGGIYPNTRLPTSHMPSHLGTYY
The settings on record: protein: recombinant; tags: N-terminal GST; dsDNA, one strand shown. The method, boiled down:
as §1

The target of a further experiment is ELF1 (Homo sapiens, UniProt P32519 1-619). The settings on record: protein: recombinant; tags: N-terminal GST; dsDNA, one strand shown. The method, boiled down: as §1
Chain of ELF1 (P32519 whole entry): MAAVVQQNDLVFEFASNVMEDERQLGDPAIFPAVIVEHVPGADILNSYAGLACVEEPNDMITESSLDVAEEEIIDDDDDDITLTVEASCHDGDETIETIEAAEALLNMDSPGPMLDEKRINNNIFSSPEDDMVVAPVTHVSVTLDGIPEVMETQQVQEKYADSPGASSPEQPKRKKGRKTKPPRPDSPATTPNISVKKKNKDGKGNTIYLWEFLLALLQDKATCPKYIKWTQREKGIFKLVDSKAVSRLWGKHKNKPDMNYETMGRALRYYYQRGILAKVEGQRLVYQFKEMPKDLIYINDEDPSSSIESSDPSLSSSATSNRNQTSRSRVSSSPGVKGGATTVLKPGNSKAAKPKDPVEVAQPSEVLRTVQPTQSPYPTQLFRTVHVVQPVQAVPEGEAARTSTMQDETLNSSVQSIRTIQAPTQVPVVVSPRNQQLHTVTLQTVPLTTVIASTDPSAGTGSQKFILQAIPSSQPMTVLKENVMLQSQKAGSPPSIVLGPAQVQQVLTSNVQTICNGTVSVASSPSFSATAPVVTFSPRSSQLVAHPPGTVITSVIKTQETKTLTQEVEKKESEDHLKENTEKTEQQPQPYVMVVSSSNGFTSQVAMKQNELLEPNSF
Another experiment deals with T5, EHF (Homo sapiens, UniProt Q9NZC4 1-300).
T5 sequence: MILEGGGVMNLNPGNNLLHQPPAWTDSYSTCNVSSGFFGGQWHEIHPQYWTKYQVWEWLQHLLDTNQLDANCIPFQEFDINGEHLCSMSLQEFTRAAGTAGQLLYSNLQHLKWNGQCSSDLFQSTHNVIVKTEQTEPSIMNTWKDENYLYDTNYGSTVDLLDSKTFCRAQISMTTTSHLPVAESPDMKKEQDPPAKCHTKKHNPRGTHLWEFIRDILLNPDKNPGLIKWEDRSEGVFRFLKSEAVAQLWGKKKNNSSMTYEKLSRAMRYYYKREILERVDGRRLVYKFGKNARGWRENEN
The note with it: protein: recombinant; tags: N-terminal GST; dsDNA, one strand shown. The method, boiled down:
as §1

For the next experiment, the target named is SPI1 (Homo sapiens, UniProt P17947 1-270). The note with it: protein: recombinant; tags: N-terminal GST; dsDNA, one strand shown. The method, boiled down:
as §1

The next experiment deals with SPIB (Homo sapiens, UniProt Q01892 1-262). The note with it: protein: recombinant; tags: N-terminal GST; dsDNA, one strand shown. The method, boiled down:
as §1

The target in a further experiment is T6, FEV (Homo sapiens, UniProt Q99581 1-238).
T6 sequence: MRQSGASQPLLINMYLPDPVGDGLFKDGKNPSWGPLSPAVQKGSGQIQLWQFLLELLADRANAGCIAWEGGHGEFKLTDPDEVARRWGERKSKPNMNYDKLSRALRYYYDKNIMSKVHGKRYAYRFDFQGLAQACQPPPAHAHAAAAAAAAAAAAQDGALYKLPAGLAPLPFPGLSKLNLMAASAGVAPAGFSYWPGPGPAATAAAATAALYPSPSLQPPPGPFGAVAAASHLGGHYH
The settings on record: protein: recombinant; tags: N-terminal GST; dsDNA, one strand shown. A digest of the protocol: as §1

The next experiment has as its target ETV5 (Homo sapiens, UniProt P41161 1-510). The note with it: protein: recombinant; tags: N-terminal GST; dsDNA, one strand shown. A digest of the protocol: as §1
The next experiment has as its target HSF1 (Homo sapiens, UniProt Q00613 1-529). The settings on record: protein: recombinant; tags: N-terminal GST; chain copies: 3; dsDNA, one strand shown. The method, boiled down:
as §1

Another experiment has as its target T7, SPIC (Homo sapiens, UniProt Q8N5J4 1-248).
T7 sequence: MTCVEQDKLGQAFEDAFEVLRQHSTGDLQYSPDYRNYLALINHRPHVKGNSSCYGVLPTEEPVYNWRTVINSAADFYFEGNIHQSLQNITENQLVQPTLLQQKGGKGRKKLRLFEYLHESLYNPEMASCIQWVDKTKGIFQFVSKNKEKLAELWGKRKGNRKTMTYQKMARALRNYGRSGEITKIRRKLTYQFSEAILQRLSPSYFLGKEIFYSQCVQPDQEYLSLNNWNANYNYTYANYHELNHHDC
The note with it: protein: recombinant; tags: N-terminal GST; dsDNA, one strand shown. The method, boiled down:
as §1

The target of another experiment is ELF4 (Homo sapiens, UniProt Q99607 1-663). The note with it: protein: recombinant; tags: N-terminal GST; dsDNA, one strand shown. The method, boiled down:
as §1

A further experiment deals with T8, ELK4 (Homo sapiens, UniProt P28324-2 1-405).
T8 sequence: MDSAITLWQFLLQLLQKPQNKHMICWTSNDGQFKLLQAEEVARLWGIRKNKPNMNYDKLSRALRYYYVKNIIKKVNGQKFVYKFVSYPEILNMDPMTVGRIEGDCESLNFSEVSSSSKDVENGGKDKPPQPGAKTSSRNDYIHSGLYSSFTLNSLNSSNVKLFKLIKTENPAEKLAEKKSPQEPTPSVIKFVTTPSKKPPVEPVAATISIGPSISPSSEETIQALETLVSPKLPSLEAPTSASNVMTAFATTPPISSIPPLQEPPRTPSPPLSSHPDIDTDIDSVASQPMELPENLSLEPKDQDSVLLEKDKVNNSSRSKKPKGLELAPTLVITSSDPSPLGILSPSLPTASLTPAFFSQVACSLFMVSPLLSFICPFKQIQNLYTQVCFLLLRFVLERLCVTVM
The settings on record: protein: recombinant; tags: N-terminal GST; dsDNA, one strand shown. The method, boiled down:
as §1

The next experiment has as its target T9, ETV2 (Homo sapiens, UniProt O00321 1-342).
T9 sequence: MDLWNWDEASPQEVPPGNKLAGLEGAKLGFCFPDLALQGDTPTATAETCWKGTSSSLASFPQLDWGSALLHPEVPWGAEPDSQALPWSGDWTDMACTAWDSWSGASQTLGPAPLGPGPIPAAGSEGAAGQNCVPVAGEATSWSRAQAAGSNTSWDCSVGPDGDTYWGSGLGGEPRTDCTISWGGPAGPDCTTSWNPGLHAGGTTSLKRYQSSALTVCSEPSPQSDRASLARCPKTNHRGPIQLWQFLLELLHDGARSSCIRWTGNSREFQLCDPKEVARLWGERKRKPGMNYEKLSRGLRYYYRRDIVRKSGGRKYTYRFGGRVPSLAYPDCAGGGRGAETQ
The settings on record: protein: recombinant; tags: N-terminal GST; dsDNA, one strand shown. The method, boiled down:
as §1

The next experiment addresses T10, ELF3 (Homo sapiens, UniProt P78545 1-371).
T10 sequence: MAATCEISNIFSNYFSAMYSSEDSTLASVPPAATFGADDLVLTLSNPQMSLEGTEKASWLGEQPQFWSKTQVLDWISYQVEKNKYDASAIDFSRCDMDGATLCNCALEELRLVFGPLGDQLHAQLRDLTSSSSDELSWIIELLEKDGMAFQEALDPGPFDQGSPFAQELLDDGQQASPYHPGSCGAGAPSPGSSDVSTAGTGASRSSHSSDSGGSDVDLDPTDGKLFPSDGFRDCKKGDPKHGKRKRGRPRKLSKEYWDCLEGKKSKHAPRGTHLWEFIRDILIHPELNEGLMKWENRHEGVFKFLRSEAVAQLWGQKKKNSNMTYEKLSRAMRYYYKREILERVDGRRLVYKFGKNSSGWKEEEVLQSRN
The note with it: protein: recombinant; tags: N-terminal GST; dsDNA, one strand shown. A digest of the protocol: as §1

For a further experiment, the target named is CRX (Homo sapiens, UniProt O43186 1-299). The note with it: protein: recombinant; tags: N-terminal GST; dsDNA, one strand shown. A digest of the protocol:
as §1

The target in a further experiment is ETV1 (Homo sapiens, UniProt P50549 1-477). The note with it: protein: recombinant; tags: N-terminal GST; dsDNA, one strand shown. The method, boiled down:
as §1

Chain of ELF4 (Q99607 whole entry): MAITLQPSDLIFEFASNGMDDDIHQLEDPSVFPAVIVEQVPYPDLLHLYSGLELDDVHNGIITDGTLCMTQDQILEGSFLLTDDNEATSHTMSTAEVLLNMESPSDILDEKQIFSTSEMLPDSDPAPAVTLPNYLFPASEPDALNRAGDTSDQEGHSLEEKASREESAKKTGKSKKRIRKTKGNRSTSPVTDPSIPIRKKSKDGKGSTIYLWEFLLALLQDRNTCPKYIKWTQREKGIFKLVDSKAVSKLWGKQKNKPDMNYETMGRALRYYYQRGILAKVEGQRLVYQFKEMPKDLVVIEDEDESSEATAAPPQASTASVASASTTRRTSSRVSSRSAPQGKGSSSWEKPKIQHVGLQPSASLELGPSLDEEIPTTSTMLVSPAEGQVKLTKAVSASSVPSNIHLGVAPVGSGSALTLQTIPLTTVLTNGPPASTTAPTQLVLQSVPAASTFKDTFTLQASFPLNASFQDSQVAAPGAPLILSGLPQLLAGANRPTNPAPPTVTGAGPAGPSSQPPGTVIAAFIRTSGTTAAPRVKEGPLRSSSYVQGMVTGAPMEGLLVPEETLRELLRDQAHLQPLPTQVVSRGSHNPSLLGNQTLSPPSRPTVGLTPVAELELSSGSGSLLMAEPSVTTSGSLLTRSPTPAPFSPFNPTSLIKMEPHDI
Chain of ETV1 (P50549 whole entry): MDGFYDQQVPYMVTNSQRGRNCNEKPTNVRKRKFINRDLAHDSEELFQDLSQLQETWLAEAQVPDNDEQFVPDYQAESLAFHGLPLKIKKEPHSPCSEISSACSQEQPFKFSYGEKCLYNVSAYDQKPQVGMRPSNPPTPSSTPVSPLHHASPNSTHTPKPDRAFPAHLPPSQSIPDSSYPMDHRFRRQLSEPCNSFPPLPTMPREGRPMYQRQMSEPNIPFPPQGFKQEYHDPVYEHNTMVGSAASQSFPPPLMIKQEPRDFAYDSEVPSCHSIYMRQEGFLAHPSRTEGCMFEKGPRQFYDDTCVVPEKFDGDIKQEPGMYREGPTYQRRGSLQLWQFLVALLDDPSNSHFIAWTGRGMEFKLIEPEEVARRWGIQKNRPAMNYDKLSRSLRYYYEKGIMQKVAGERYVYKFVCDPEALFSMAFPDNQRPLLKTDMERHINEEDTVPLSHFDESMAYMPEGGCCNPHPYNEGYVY
Chain of HSF1 (Q00613 whole entry): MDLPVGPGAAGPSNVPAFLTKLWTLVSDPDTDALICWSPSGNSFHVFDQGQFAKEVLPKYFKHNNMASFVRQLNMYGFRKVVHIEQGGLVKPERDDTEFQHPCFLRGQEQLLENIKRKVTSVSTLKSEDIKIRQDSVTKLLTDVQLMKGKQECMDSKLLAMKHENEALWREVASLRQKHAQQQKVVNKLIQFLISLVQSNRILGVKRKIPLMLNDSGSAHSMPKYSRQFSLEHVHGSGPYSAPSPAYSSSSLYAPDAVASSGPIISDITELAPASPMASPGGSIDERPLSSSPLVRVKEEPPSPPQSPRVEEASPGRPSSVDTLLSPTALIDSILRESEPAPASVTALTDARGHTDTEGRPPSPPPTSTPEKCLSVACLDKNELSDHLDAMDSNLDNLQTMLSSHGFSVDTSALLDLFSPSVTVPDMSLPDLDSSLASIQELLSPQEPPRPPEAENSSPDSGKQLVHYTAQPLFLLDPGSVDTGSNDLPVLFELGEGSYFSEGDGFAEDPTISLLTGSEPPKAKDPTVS
Chain of ETV5 (P41161 whole entry): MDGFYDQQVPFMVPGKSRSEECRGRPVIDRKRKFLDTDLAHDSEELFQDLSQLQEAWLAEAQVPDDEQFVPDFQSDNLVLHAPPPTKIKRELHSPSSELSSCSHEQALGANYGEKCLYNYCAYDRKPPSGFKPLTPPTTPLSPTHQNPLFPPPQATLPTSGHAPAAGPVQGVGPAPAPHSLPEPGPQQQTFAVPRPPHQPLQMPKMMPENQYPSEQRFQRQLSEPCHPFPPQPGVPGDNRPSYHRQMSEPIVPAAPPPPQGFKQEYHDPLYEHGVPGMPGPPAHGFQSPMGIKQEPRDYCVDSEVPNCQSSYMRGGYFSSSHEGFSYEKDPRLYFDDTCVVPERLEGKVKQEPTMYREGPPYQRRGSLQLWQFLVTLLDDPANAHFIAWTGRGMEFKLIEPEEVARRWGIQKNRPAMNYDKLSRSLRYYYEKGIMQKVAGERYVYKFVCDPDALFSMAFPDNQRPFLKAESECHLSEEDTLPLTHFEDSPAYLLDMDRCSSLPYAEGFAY
Chain of CRX (O43186 whole entry): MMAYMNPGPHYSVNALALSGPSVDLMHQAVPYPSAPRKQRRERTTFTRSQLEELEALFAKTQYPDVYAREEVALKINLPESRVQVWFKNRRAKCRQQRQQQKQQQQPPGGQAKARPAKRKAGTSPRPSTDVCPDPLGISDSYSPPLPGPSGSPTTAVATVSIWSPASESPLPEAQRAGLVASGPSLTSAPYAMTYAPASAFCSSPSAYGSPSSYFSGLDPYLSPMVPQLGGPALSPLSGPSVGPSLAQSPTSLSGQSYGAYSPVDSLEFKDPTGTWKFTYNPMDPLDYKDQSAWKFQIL
Chain of SPIB (Q01892 whole entry): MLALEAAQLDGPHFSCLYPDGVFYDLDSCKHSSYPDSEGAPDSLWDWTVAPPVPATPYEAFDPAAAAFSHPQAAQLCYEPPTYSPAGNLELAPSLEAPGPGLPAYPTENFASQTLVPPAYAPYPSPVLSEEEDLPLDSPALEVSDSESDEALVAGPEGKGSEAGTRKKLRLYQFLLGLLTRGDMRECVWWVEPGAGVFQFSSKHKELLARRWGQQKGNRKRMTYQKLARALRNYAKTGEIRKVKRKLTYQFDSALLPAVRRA

Consider CTTGAA, for which the binding signal with FLI1 was 1.16 fold enrichment (6-mer frequency, TF over GST control); in the experiment with ELK1, 1.24 fold enrichment (6-mer frequency, TF over GST control); with GABPA, 1.09 fold enrichment (6-mer frequency, TF over GST control); in the experiment with ERG, 1.12 fold enrichment (6-mer frequency, TF over GST control); in the experiment with ELF1, 1.2 fold enrichment (6-mer frequency, TF over GST control); in the experiment with EHF, 1.18 fold enrichment (6-mer frequency, TF over GST control). For the same sequence, the binding signal with SPI1 was 1.13 fold enrichment (6-mer frequency, TF over GST control); with SPIB it was 1.17 fold enrichment (6-mer frequency, TF over GST control); with FEV, 1.05 fold enrichment (6-mer frequency, TF over GST control); with ETV5 it was 1.09 fold enrichment (6-mer frequency, TF over GST control); in the experiment with HSF1, 1.26 fold enrichment (6-mer frequency, TF over GST control); in the experiment with SPIC, 1.09 fold enrichment (6-mer frequency, TF over GST control). Also, the binding signal in the experiment with ELF4 was 1.19 fold enrichment (6-mer frequency, TF over GST control); with ELK4, 1.22 fold enrichment (6-mer frequency, TF over GST control); in the experiment with ETV2, 1.11 fold enrichment (6-mer frequency, TF over GST control); in the experiment with ELF3, 1.08 fold enrichment (6-mer frequency, TF over GST control); with CRX it was 1.16 fold enrichment (6-mer frequency, TF over GST control); in the experiment with ETV1 it was 1.09 fold enrichment (6-mer frequency, TF over GST control).
